Results as given in PubChem BioAssay (NCATS).
Records with an inconclusive call do not appear. A call without a number means that no potency is given here. Activity calls are given as the source filed them. Unless noted, the call rests on the fitted dose curve; in most records, active means well fitted curve in the direction sought with a large enough effect; inconclusive means small, poorly fitted or top-dose-only effect, or another doubt; inactive means no such curve, though single readings can be large; an effect the other way counts as inactive or inconclusive.

How the values were obtained:
[1] = Cell Viability - LYMP1-002 - Assay at 16 hr (AID 948)
In short: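 ATP luminescence (CellTiter-Glo) was measured after 16 hr compound exposure at 37 C of 2500 lymphoblastoid LYMP1-002 cells per well. Concentration-response curves were fitted with the Hill equation to give AC50.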

[2] = MultiTox-Fluor Cytotoxicity Assay - LYMP1-002 - Live Cells (AID 955)
In short: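 Human lymphoblastoid LYMP1-002 cells, 2500/well in complete medium, rested 5 hr at 37 C, then exposed to compounds for 16 hr at 37 C. Live-cell protease cleavage of GF-AFC read by fluorescence (Ex/Em 405/510) after 60 min at room temperature; AC50 from Hill fits.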

[3] = MultiTox-Fluor Cytotoxicity Assay - LYMP1-003 - Live Cells (AID 962)
In short: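 LYMP1-003 human lymphoblastoid cells (2500/well) in complete medium were preincubated 5 hr at 37 C, then exposed to compounds for 16 hr at 37 C. Live-cell protease cleavage of GF-AFC read by fluorescence (Ex/Em 405/510); AC50 from Hill fits.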

[4] = Cell Viability - LYMP1-003 - Assay at 40 hr (AID 964); further: nearly all actives have a fitted effect of over 60% in size
In short: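 Human lymphoblastoid LYMP1-003 cells, 2500/well in complete medium, rested 5 hr at 37 C, then exposed to compounds for 40 hr at 37 C. Viability read as intracellular ATP by CellTiter-Glo luminescence; AC50 from Hill fits of concentration-response data.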

[5] = Cell Viability - LYMP2-011 (AID 969); further: nearly all actives have a fitted effect of over 60% in size
In short: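 Human lymphoblastoid cells (2500/well) were plated in complete medium, preincubated 5 hr at 37 C, then exposed to compounds for 24 hr at 37 C. Intracellular ATP was read by CellTiter-Glo luminescence, and AC50 came from Hill-equation concentration-response fits.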

[6] = Cell Viability - LYMP2-017 (AID 972); further: nearly all actives have a fitted effect of over 55% in size
In short: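 Human lymphoblastoid cells (2500/well) were seeded in complete medium, held 5 hr at 37 C, then exposed to compounds for 24 hr at 37 C. Intracellular ATP was read by CellTiter-Glo luminescence after 30 min at room temperature, with AC50 values from Hill-equation fits.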

[7] = Cell Viability - LYMP2-021 (AID 974);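 further: compound exposure lasts 24 hours at 37 °C; nearly all actives have a fitted effect of over 55% in size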
In short: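 Human lymphoblastoid cells (2500/well) were preincubated 5 hr at 37 C, then exposed to compounds for 24 hr at 37 C in complete medium. Intracellular ATP was read by CellTiter-Glo luminescence; AC50 came from Hill-equation fits of concentration-response data.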

[8] = Cell Viability - LYMP2-023 (AID 975); further: nearly all actives have a fitted effect of over 55% in size
In short: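 Human lymphoblastoid cells (2500/well) were preincubated 5 hr at 37 C, then exposed to compounds for 24 hr at 37 C in complete medium. Cellular ATP was read by CellTiter-Glo luminescence, and AC50 came from Hill-equation fits.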

[9] = Cell Viability - LYMP2-006 (AID 978); further: nearly all actives have a fitted effect of over 60% in size
In short: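 Potency values are Hill-fit AC50s for decreases in intracellular ATP (CellTiter-Glo luminescence). LYMP2-006 lymphoblastoid cells, 2500 per well, were exposed to compound in complete culture medium for 24 hr at 37 C.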

[10] = Cell Viability - LYMP2-010 (AID 981); further: nearly all actives have a fitted effect of over 55% in size
In short: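 Human lymphoblastoid LYMP2-010 cells (2500/well) were preincubated 5 hr at 37 C, then exposed to compounds for 24 hr at 37 C in complete medium. Intracellular ATP was measured by CellTiter-Glo luminescence after 30 min at room temperature; AC50 from Hill-fitted concentration-response.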

[11] = Cell Viability - LYMP2-014 (AID 983); further: nearly all actives have a fitted effect of over 50% in size
In short: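 Human lymphoblastoid cells (2500/well) were pre-incubated 5 hr at 37 C, then exposed to compounds in complete medium for 24 hr at 37 C. Intracellular ATP was read by CellTiter-Glo luminescence after 30 min at room temperature; AC50 from Hill fits.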

[12] = Cell Viability - LYMP2-026 (AID 989); further: nearly all actives have a fitted effect of over 50% in size
In short: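 Human lymphoblastoid cells (2500/well) in complete medium were preincubated 5 hr at 37 C, then exposed to compounds for 24 hr at 37 C. Cellular ATP was read by CellTiter-Glo luminescence; AC50 from Hill-equation fits of concentration-response data.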

[13] = Cell Viability - LYMP1-002 - Assay at 40 hr (AID 994); further: nearly all actives have a fitted effect of over 60% in size
In short: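 Human lymphoblastoid cells, 2500/well in complete medium, were preincubated 5 hr at 37 C, then exposed to compounds for 40 hr at 37 C. Intracellular ATP was read by CellTiter-Glo luminescence after 30 min at room temperature; AC50 from Hill-equation fits.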

[14] = Cell Viability - HUV-EC-C (AID 542); further: nearly all actives have a fitted effect of over 35% in size
In short: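 HUV-EC-C normal human vascular endothelial cells, 1000 cells/well, pre-incubated 5 hr at 37 °C, then exposed to compounds for 40 hr at 37 °C in complete medium. Viability measured as intracellular ATP by CellTiter-Glo luminescence; AC50 from Hill fits.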

[15] = MultiTox-Fluor Cytotoxicity Assay - LYMP1-001 - Live Cells (AID 947)
[16] = Cell Viability - LYMP2-004 (AID 966); further: nearly all actives have a fitted effect of over 65% in size
In short: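 Human lymphoblastoid cells (2500/well) in complete medium were treated with compounds for 24 hr at 37 C, then intracellular ATP was measured by CellTiter-Glo luminescence. AC50 values came from Hill-equation fits of concentration-response data.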

[17] = Cell Viability - LYMP2-009 (AID 968); further: nearly all actives have a fitted effect of over 55% in size
[18] = Cell Viability - LYMP2-013 (AID 970); further: nearly all actives have a fitted effect of over 55% in size
In short: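 Human lymphoblastoid cells, 2500/well, were preincubated 5 hr at 37 C, then treated with compounds for 24 hr at 37 C in complete medium. Intracellular ATP was read by CellTiter-Glo luminescence; AC50 from Hill-equation fits of concentration-response data.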

[19] = Cell Viability - LYMP2-025 (AID 976)
In short: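 Human lymphoblastoid LYMP2-025 cells (2500/well) were pre-incubated 5 hr at 37 C, then treated with compounds for 24 hr at 37 C in complete medium. Viability was read as intracellular ATP by CellTiter-Glo luminescence; AC50 from Hill fits.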

[20] = qHTS assay for small molecule disruptors of the mitochondrial membrane potential - 5 hr assay (AID 651755; calls by dose curve; further: nearly all actives have a fitted effect of over 40% in size)
In short: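 HepG2 cells (2,000/well), attached overnight, exposed to compound 5 hr at 37C, then Mito-MPS dye 30 min. Fluorescence read for monomers (490/535 nm) and aggregates (540/590 nm).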
Potency means the concentration at half of the fitted maximal effect.

Compound	Potency [1]	Potency [2]	Potency [3]	Potency [4]	Potency [5]	Potency [6]	Potency [7]	Potency [8]	Potency [9]	Potency [10]	Potency [11]	Potency [12]	Potency [13]	Potency [14]	Potency [15]	Potency [16]	Potency [17]	Potency [18]	Potency [19]	Potency [20]
O=C1OC2(c3cc(Br)c(O)c(Br)c3Oc3c2cc(Br)c(O)c3Br)c2c(Cl)c(Cl)c(Cl)c(Cl)c21	inactive	inactive	inactive	inactive	inactive	inactive	inactive	inactive	inactive	inactive	inactive	inactive	inactive							
O=C1OC(O)C(C(Cl)Cl)=C1Cl (stereo unspecified)					25.1 µM (active)	25.1 µM (active)	20 µM (active)	20 µM (active)	25.1 µM (active)	15.8 µM (active)	25.1 µM (active)	25.1 µM (active)		inactive	inactive	12.6 µM (active)	25.1 µM (active)	25.1 µM (active)	31.6 µM (active)	inactive
ClC1=C(Cl)C(Cl)(Cl)C(Cl)=C1Cl	inactive	inactive	inactive	inactive									inactive	inactive	inactive	inactive				inactive
C/C=C1\C(=O)C[C@H]2[C@@H]3CCC4=CC(=O)CC[C@]4(C)[C@H]3CC[C@]12C	inactive	inactive	inactive				inactive	inactive				inactive			inactive		inactive		inactive	inactive
CCCCCCCC[N+](CCCCCCCC)(CCCCCCCC)CCCCCCCC	6.31 µM (active)	3.98 µM (active)	12.6 µM (active)	3.16 µM (active)	6.31 µM (active)	7.94 µM (active)	7.94 µM (active)	7.94 µM (active)	5.01 µM (active)	3.16 µM (active)	6.31 µM (active)	7.94 µM (active)	3.98 µM (active)	12.6 µM (active)	10 µM (active)	7.94 µM (active)	3.98 µM (active)	7.94 µM (active)	12.6 µM (active)	2.66 µM (active)
O=Cc1ccc(Cl)c(Cl)c1	inactive	inactive	inactive	inactive	inactive	inactive	inactive	inactive	inactive	inactive	inactive	inactive	inactive	inactive	inactive	inactive	inactive	inactive	inactive	inactive
CC/C(=C(\c1ccccc1)c1ccc(OCCN(C)C)cc1)c1ccc(O)cc1	inactive													31.6 µM (active)						inactive
CN(C)c1ccc(C2(c3ccc(N(C)C)cc3)OC(=O)c3cc(N(C)C)ccc32)cc1	inactive	inactive	inactive	inactive	inactive	inactive	inactive	inactive	inactive	inactive	inactive	inactive	inactive	inactive	inactive	inactive	inactive	inactive	inactive	
Cc1cc(Nc2ccc(O)cc2)ccc1N	inactive	inactive	inactive		50.1 µM (active)	39.8 µM (active)	50.1 µM (active)	50.1 µM (active)	50.1 µM (active)	31.6 µM (active)	50.1 µM (active)	50.1 µM (active)	inactive		inactive	39.8 µM (active)	50.1 µM (active)	50.1 µM (active)	50.1 µM (active)	
c1cc(OCC2CO2)cc(OCC2CO2)c1 (stereo unspecified)				inactive																inactive
O=C(OCC(COC(=O)c1ccccc1)(COC(=O)c1ccccc1)COC(=O)c1ccccc1)c1ccccc1	inactive	inactive	inactive	inactive	inactive	inactive	inactive	inactive	inactive	inactive	inactive	inactive	inactive	inactive	inactive	inactive	inactive	inactive	inactive	
c1ccc2c(c1)ccc1cc3c(ccc4ccccc43)cc12	inactive	inactive	inactive	inactive	inactive	inactive	inactive	inactive	inactive	inactive	inactive	inactive	inactive	inactive	inactive	inactive	inactive	inactive	inactive	
CCC(C)Nc1ccc(NC(C)CC)cc1 (stereo unspecified)	15.8 µM (active)	10 µM (active)	12.6 µM (active)	10 µM (active)	6.31 µM (active)	3.98 µM (active)	3.98 µM (active)	6.31 µM (active)	5.01 µM (active)	3.16 µM (active)	5.01 µM (active)	7.94 µM (active)	15.8 µM (active)	10 µM (active)	12.6 µM (active)	6.31 µM (active)	3.98 µM (active)	6.31 µM (active)	7.94 µM (active)	59.6 µM (active)
CC(=O)Nc1ccc(C(=O)CCl)cc1	25.1 µM (active)	12.6 µM (active)	31.6 µM (active)	39.8 µM (active)	6.31 µM (active)	5.01 µM (active)	5.01 µM (active)	7.94 µM (active)	10 µM (active)	3.98 µM (active)	7.94 µM (active)	7.94 µM (active)	39.8 µM (active)	50.1 µM (active)	20 µM (active)	3.98 µM (active)	6.31 µM (active)	6.31 µM (active)	10 µM (active)	inactive
